Screening data deposited in PubChem by National Center for Advancing Translational Sciences (NCATS).
Most compounds without a hit are left out; they make up all but 3.2% or so of the library.
GBA activity: alters purified human glucocerebrosidase activity; P04062; purified enzyme, resorufin glucoside fluorescence (screen aimed at inhibitors), 20 min; Potency, µM; hit rate 1.1% among 48,000; in the data active = potency below about 15 µM; inconclusive = mostly about 16 µM to 33 µM;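 also: the screen sought inhibitors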
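Compounds titrated against 0.2 nM normal enzyme, 30 uM resorufin beta-D-glucopyranoside substrate, citrate/phosphate buffer with taurocholate and tween-20, pH 5.9. Reaction ran 20 min at room temperature; fluorescence (Ex 548/Em 600) gave AC50.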
FLuc inh: firefly luciferase inhibition; P08659; purified firefly luciferase, luminescence, 8 min; Potency, µM (series often up to 57.1 µM), inactives show at the highest dose activity change, negative = inhibition, usual class: inhibitors; hit rate 2.2% among 72,000; AID 411; active = well fitted inhibition curve with a large enough effect; inconclusive = small, poorly fitted or top-dose-only effect; also: % is scaled to controls: 0 for no effect and ±100 for the full control effect; nearly all actives have a fitted effect of over 40% in size
Target sequence (P08659 whole entry, looked up): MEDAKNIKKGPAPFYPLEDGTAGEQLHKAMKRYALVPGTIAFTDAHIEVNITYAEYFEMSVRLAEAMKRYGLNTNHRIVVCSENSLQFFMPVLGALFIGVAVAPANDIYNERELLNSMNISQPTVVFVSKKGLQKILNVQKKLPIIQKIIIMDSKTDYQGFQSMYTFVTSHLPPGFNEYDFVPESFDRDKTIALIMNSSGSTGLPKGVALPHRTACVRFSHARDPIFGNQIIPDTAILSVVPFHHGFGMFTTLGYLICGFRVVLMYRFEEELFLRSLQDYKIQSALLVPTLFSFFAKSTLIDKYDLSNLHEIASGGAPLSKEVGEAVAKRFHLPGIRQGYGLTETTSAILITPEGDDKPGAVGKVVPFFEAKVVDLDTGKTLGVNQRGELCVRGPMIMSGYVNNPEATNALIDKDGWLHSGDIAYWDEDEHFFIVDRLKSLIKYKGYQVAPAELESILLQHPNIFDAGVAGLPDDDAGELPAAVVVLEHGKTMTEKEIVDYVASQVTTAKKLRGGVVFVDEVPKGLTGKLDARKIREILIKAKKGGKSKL
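Compounds were tested as concentration series (qHTS) against purified P. pyralis luciferase with luciferin and 10 uM ATP in 50 mM imidazole pH 7.2, 50 mM KCl, 7 mM MgCl2, 0.01% Tween 20, 0.05% BSA. Luminescence was read after 8 min at ambient temperature.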
PK Bst: alters activity of Bacillus stearothermophilus pyruvate kinase. purified pyruvate kinase, luminescence ATP production; ribose 5-phosphate activator present at AC10. Potency, µM. hit rate 1.2% among 51,000; in the data active = potency below about 11 µM; inconclusive = mostly about 12 µM to 25 µM;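 the screen sought inhibitors and activators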;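 also: scaled between full activation by ribose 5 phosphate and full inhibition by luteolin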
Starred values were filed as active, the others as inactive; i = inactive; u = inconclusive; x = no result shown; ! = not confirmed by another sample; [ ] = dose if it differs, or a comment. Potency is read from the fitted curve at half-maximal effect.

SMILES	GBA activity	FLuc inh	PK Bst
NC(=O)C1CCCN(C(=O)Nc2cccc3ccccc23)C1 (stereo not given)	>77	6%	>57
COc1ccc(OC)c(NC(=O)CN2C(=O)c3ccccc3S2(=O)=O)c1	x	2%	x
CCN(CC)CCC[C@H](C)Nc1c2ccc(Cl)cc2nc2ccc(OC)cc12	x	6.3µM*!	x
CN(CCNC(=O)c1cn(C)c2ccc(S(=O)(=O)N(C)C)cc2c1=O)CCc1ccccc1	x	-4%	x
CCN1CCN(Cc2ccc(NC(=O)Nc3ccccc3Cl)cc2)CC1	x	16µM*	x
CO[C@H]1COC(=O)[C@H](C)COC(=O)C/C=C\[C@@H](C)[C@H](OC)COC(=O)C/C=C\[C@@H]1C	x	2%[11.4 µM]	x
CSc1nnnc2ccccc12	x	1%[11.4 µM]	x
CCCOC(=O)CSc1nnc(-c2ccc(Cl)cc2Cl)o1	>77	-8%	>57
COc1cccc(-c2nc(-c3ccc(NC(=O)c4cccnc4)cc3)no2)c1	>77	1%	>57
Cc1cc(NC(=O)c2ccc(NC(=O)C(C)Oc3ccccc3)cc2)no1 (stereo not given)	1.9*	1%	>57
O=C(Nc1ccccc1)N1CC2(CCN(C(=O)c3cnccn3)CC2)C1	x	0%[11.4 µM]	x
C=CCNc1oc(-c2ccc(OC)cc2)nc1C#N	15*	-23%	x
COc1ccccc1C(=O)Nc1ccc2c(c1)OCO2	x	25µM*	x
Cc1ccc(C(=O)[C@@H]2[C@@H]3[C@@H](C(=O)[C@@H]4OC[C@H]3O4)[C@@H]3C=Cc4ccccc4N23)cc1	x	-2%[11.4 µM]	x
CS(=O)(=O)N1CCC2(CC1)CN(C(=O)Nc1cccc(C#N)c1)C2	x	0%[11.4 µM]	x
Cn1cc(Cl)c(-c2nc3ccccc3[nH]2)n1	>77	25µM*	i
Cc1cc(NC(=O)c2ccco2)ncc1NC(=O)CCc1ccccc1	>77	-7%	>57
NC(=S)c1ccc[n+]([C@@H]2O[C@@H](COP(=O)([O-])OP(=O)(O)OC[C@@H]3O[C@@H](n4cnc5c(N)ncnc54)[C@@H](OP(=O)(O)O)[C@H]3O)[C@@H](O)[C@H]2O)c1	x	3%	x
CCOC(=O)c1cnc(SCc2nc(N)nc(Nc3ccccc3)n2)nc1N	>77	-14%	>57
CNc1cc(-c2ccccc2CN(C)C)ncn1	x	0%[2.29 µM]	x
O=C(c1cc2c(s1)-c1ccccc1OC2)N1CCN(c2ccccn2)CC1	x	1%	x
O=C(Oc1ccc2c(c1)OCO2)c1ccc(F)cc1Cl	>77	13µM*	x
COc1ccc2nc3oc(C(=O)N4CCCCC4)cc3cc2c1	>77	13µM*	u
O=C1CNCCCN2CCN(CCCNCC(=O)Nc3ccc(cc3)S(=O)(=O)c3ccc(cc3)NC(=O)CNCCCN3CCN(CCCNCC(=O)Nc4ccc(cc4)S(=O)(=O)c4ccc(cc4)N1)CC3)CC2	x	2%[11.4 µM]	x
C/C(CCN1CCCc2nc(C)c(C)cc21)=N\O[C@@H](C)CN1CCCCc2nc(C)c(C)cc21	x	0%[11.4 µM]	x
SMILES	GBA activity	FLuc inh	PK Bst
CCOc1ccc(-c2nc(C#N)c(NCC(C)C)o2)cc1	x	-3%[25.5 µM]	>26
c1ccc(-c2noc(-c3ccc4c(c3)OCO4)n2)nc1	>77	0.79µM*	0.86*
N[C@@H]1CCN(O)C1=O	x	0%	x
CCN1CCc2nc(NC(=O)Cc3ccc4c(c3)OCCO4)sc2C1	>77	1%	>57
C=CCOC(=O)C1=C(C)OC(N)=C(C#N)C1c1ccoc1 (stereo not given)	x	0%[25.5 µM]	>26
O=C(c1ccncc1)N1CCC[C@@]2(CCN(Cc3ccncc3)C2)C1	x	0%[11.4 µM]	x
CCNc1ncc2nc(-c3ccc(OC)cc3)c(=O)n(CCOC)c2n1	x	0%[11.4 µM]	x
COCCn1c(=O)c(-c2cccc(C#N)c2)nc2cnc(N(C)C)nc21	x	1%[11.4 µM]	x
O=C(c1ccncc1)N1CCC2(CCN(Cc3ccccc3)CC2)CC1	x	1%[11.4 µM]	x
CC(=O)c1cc2c(cc1NC(=O)Nc1cccc(Cl)c1)OCCO2	>77	-5%	>57
CCNc1nc(N)c(C(=O)c2ccc(Cl)s2)s1	u	u	2.2*
CCOC(=O)N/N=C1/C[C@@H](O)[C@@H](O)[C@@H]2[C@@H]3C(=O)N(C(C)(C)C)C(=O)[C@H]3CC[C@H]12	x	0%[11.4 µM]	x
C/C(=N\O)c1cccc[n+]1Cc1ccccc1	x	4%[11.4 µM]	x
C=CCn1cnc2c(c1=O)c1nc3ccccc3nc1n2/N=C/c1cccc(OC)c1OC	6.6*	1%	u
CC(=O)O[C@]12CC[N@+]3(C)CCCC[C@@H]3[C-]1Nc1ccccc12	x	3%[11.4 µM]	x
Nc1ccc2oc(-c3cccc(Br)c3)nc2c1	x	7.9µM*	x
CCOc1ccc(NC(=O)c2oc3ccccc3c2NC(=O)C(C)C)cc1	>77	-1%	>57
COc1ccc(-c2nnc(N(C)C(=O)c3cccnc3)s2)cc1	>77	6.3µM*	x
COC(=O)C1C(=O)c2c([nH]c(C(=O)OCC3CCCO3)c2C)CC1C (stereo not given)	x	7.9µM*	x
Cc1cccc(NS(=O)(=O)c2cc(C(=O)OCC(=O)Nc3cc(C)on3)ccc2C)c1	i	-1%	>57
CO/N=C(\C)CCN1CCc2nc(-c3ccccc3)c(-c3ccccc3)cc2C1	x	-1%[11.4 µM]	x
Cc1cccc(NC(=O)c2ccc(S(=O)(=O)N(C)C)cc2)n1	>77	-2%	>57
COC(=O)/C=c1/sc2nc3ccccc3n2c1=O	u	-5%	x
COc1ccc(-c2nc(-c3ccccc3OC)no2)cc1OC	>77	16µM*	i
COC(=O)C/C=C\[C@@H](C)[C@@H](/C=N\O[C@@H](C)CN1CCCc2nc(C)c(C)cc21)NS(=O)(=O)c1ccc(C)cc1	x	0%[11.4 µM]	x
SMILES	GBA activity	FLuc inh	PK Bst
COc1ccccc1C(=O)Nc1ccc2c(c1)OCCO2	>77	16µM*	i
CN(CCNC(=O)C1CC(=O)N(c2ccc(F)c(Cl)c2)C1)Cc1ccccc1 (stereo not given)	15*	0%	>57
COc1ccccc1-c1cc(C(=O)NCc2cccs2)no1	x	-14%	>57
CC(=O)OC[C@@H]1O[C@@H](O/N=C2/C[C@@H](O)[C@@H](O)[C@@H]3[C@@H]4C(=O)N(Cc5ccc6c(c5)OCO6)C(=O)[C@H]4CC[C@@H]23)[C@H](OC(C)=O)[C@H](OC(C)=O)[C@@H]1OC(C)=O	x	-1%[11.4 µM]	x
CC(C)Cn1nc(NS(=O)(=O)c2ccccc2)c2cc3ccccc3nc21	>77	6.3µM*	4.2*
CC(=O)NCCNc1cc(-c2ccccc2C)ncn1	x	0%[2.29 µM]	x
Cc1ccc(N=Nc2c(O)c3ccccc3[nH]c2=O)c(S(=O)(=O)N(C)C)c1	x	3.2µM*	x
O=C(Nc1ccc(NC(=O)c2ccco2)nc1)c1cccnc1	>77	25µM*	x
CCN1C(=O)[C@H]2[C@H]3[C@H](O)[C@H](O)C/C(=N/NC(=O)OCc4ccc(OC)cc4)[C@H]3CC[C@@H]2C1=O	x	1%[11.4 µM]	x
CN(C)Cc1ccccc1-c1nc(NC2CC2)c2ccccc2n1	x	0%[2.29 µM]	x
Cc1ccccc1-c1nc(NCc2cccnc2)c2ccccc2n1	x	0%[2.29 µM]	x
N[C@@H](C(=O)O)c1cc(O)ccc1Cl	x	1%	x
CCCN1Cc2cccc(C(=O)Nc3ccc(N4CCN(CC)CC4)cc3)c2C1=O	u	-27%	x
COCCNc1ncnc2nc[nH]c12	>77	1%	>57
CCNc1ncc2nc(-c3cccs3)c(=O)n(-c3ccccc3)c2n1	x	0%[11.4 µM]	x
CCOC(=O)c1c(C)[nH]c(C(=O)Nc2ccc3c(c2)OCO3)c1C	13*	13µM*	i
COc1ccccc1/C=N/n1cnnc1	x	0%	x
O=S(c1ccccc1)c1ccc2nnnn2n1 (stereo not given)	x	-5%	x
CN1CCN(c2nc(-c3cccc(C#N)c3)nc3ccccc23)CC1	x	2%[2.29 µM]	x
Cc1cc(NC(=O)c2ccc(N(C)S(=O)(=O)c3ccccc3)cc2)no1	15*	2%	>57
Cc1ccc2nc(-c3cccc(-c4nc5ccc(C)cc5o4)n3)oc2c1	>77	1%	>57
COc1ccc(NC(=O)C2CCN(S(=O)(=O)c3cccc4cccnc34)CC2)cc1OC	x	3%	x
Nn1c(Nc2ccccc2)nc2ccccc2c1=O	x	0%	x
